# Active and inactive are the calls of the source. Cut-off read from the data, not from the text of the source, unless noted: active = inhibition above about 80%; inactive = the rest.
# Legend:
# [1] = LFS_MB_P medulloblastoma growth inhibition, cell-based, chromothripsis tumors, cisplatin or BGB combos (AID 1671449); details: LFS_MB_P medulloblastoma cells;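 note: cells exposed for 96 hours; 0% = vehicle DMSO and 100% = killing by high DMSO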
# [2] = HDN33 neuroblastoma growth inhibition, cell-based, chromothripsis tumors, cisplatin or BGB combos (AID 1671450); details: HDN33 neuroblastoma cells, stronger effect = higher value;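 note: cells exposed to compound for four days; 0% = vehicle DMSO and 100% = cell killing by high DMSO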
# [3] = ICB984 medulloblastoma cell growth inhibition, synergistic combos for chromothripsis tumors, cisplatin or BGB combos (AID 1671451; call rule not given here;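 note: cells exposed for 96 hours before readout; 0% = vehicle DMSO and 100% = killing by high DMSO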); details: ICB984 medulloblastoma cells, drug combinations, stronger effect = higher value
# [4] = LFS_MB_1R medulloblastoma cell growth inhibition, synergistic combos for chromothripsis tumors, cisplatin or BGB combos (AID 1671452); details: LFS_MB_1R medulloblastoma cells, stronger effect = higher value;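 note: cells exposed for 96 hours before readout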
# [5] = HTB85 osteosarcoma cell growth inhibition, synergistic combos for chromothripsis tumors, BGB or cisplatin IC20 combos (AID 1671453); details: HTB85 osteosarcoma cells, drug combinations, stronger effect = higher value;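 note: cells exposed for 96 hours before readout; 0% = vehicle DMSO and 100% = high DMSO killing control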
# [6] = CRL2098 osteosarcoma cell growth inhibition, synergistic combos for chromothripsis tumors, BGB or cisplatin IC20 combos (AID 1671454); details: CRL2098 osteosarcoma cells, drug combinations, stronger effect = higher value;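 note: cells exposed for 96 h before readout; 0% = vehicle DMSO and 100% = killing by high DMSO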
# [7] = HD-MB03 medulloblastoma cell growth inhibition, synergistic combos for chromothripsis tumors, BGB or cisplatin IC20 combos (AID 1671455; in the data active = inhibition above about 83%;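 note: 0% = vehicle DMSO and 100% = high DMSO as cytotoxic control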); details: HD-MB03 medulloblastoma cells, stronger effect = higher value
# [8] = UWB1.289 ovarian carcinoma cell growth inhibition, synergistic combos for chromothripsis tumors, BGB or cisplatin combos (AID 1671456); details: UWB1.289 ovarian carcinoma cells, stronger effect = higher value;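 note: cells exposed to compound for four days; 0% = vehicle DMSO and 100% = killing by high DMSO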
# [9] = LFS_MB_2R medulloblastoma cell growth inhibition, synergistic combos for chromothripsis tumors, cisplatin combos (AID 1671457); details: LFS_MB_2R medulloblastoma cells, stronger effect = higher value;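 note: cells exposed to compound for four days before readout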
# [10] = MDA-MB-436 breast carcinoma cell growth inhibition, synergistic combos for chromothripsis tumors, BGB or cisplatin combos (AID 1671458; call rule not given here;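 note: cells exposed for 96 hours; 0% = vehicle DMSO and 100% = killing by high DMSO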); details: MDA-MB-436 breast carcinoma growth inhibition, drug combinations, stronger effect = higher value
# [11] = UWB1.289_BRCA1 ovarian cancer growth, cell-based, BGB or cisplatin combinations (AID 1671459); details: UWB1.289 BRCA1 ovarian carcinoma, drug combinations, stronger effect = higher value
# [12] = human astrocyte viability loss, single and combined drugs, cytotoxicity control for chromothriptic childhood tumor combination screen, cell-based, BGB or cisplatin IC20 combos (AID 1671460); details: Human astrocytes, drug combinations, stronger effect = higher value;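 note: cells exposed to compounds for 96 hours before viability readout; 0% = vehicle and 100% = killing control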
# [13] = growth inhibition of BT084 medulloblastoma cells, cell-based, ICGC_MB145, cisplatin and BGB IC40 combos (AID 1671461); details: drug combinations, stronger effect = higher value;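 note: cells exposed to drugs for 96 hours; 0% = vehicle DMSO and 100% = high DMSO full killing control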
# [14] = growth inhibition of RCMB18 medulloblastoma cells, cell-based, cisplatin and BGB IC40 combos (AID 1671462); details: stronger effect = higher value;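 note: cells exposed to compound for four days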
# [15] = growth inhibition of CRL1545 osteosarcoma cells, cell-based, cisplatin and BGB IC20 combos (AID 1671464); details: stronger effect = higher value;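 note: cells exposed to compound for 96 hours before readout; 0% = vehicle DMSO and 100% = high DMSO killing control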
# [16] = viability rescue of complex I mutant cybrids, primary screen, cell-based, galactose medium, ATP luminescence (AID 1645843;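 active = z-score of at least 1.8 in each of two replicates, scored against plate mean and spread of sample wells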;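 note: positive z means more ATP and so rescue of galactose-driven cybrid death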); details: complex I mutant cybrid cells, 72 h, stronger effect = higher value
# [17] = circadian clock period modulators, cell-based, LOPAC library, luminescence reporter (AID 2774; call rule not given here;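 note: values are relative to mean of DMSO wells on each plate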); details: circadian reporter cells, at 7 µM, actives lie on both sides
# [18] = measured here: combination with BGB IC40, at 0.05 µM
# [19] = measured here: with BGB IC20 combination, at 0.5 µM
# [20] = measured here: with cisplatin IC20 combination, at 0.5 µM
# [21] = measured here: combination with cisplatin, at 0.5 µM
# [22] = measured here: combination with cisplatin, at 5 µM
compound,measurement,setting,value
O=P(O)(NCCCl)NCCCl,inhibition,"[1]; at 0.5 µM, stronger effect = higher value",-22.2% (inactive)
same,inhibition,"[1]; measured here: combination with BGB IC20, at 0.005 µM",-18.1%
same,inhibition,"[1]; measured here: combination with BGB IC40, at 0.005 µM",-19.6%
same,inhibition,[1]; [18],-1.01%
same,inhibition,"[1]; measured here: combination with cisplatin, at 0.5 µM, stronger effect = higher value",-31.9%
same,inhibition,"[1]; measured here: combination with cisplatin, at 5 µM, stronger effect = higher value",-32.1%
same,inhibition,"[2]; BGB combo, at 5 µM",-3.04%
same,inhibition,[2]; at 0.5 µM,-31.2% (inactive)
same,inhibition,"[2]; cisplatin combo, at 5 µM",-23.7%
same,inhibition,[2]; [19],-28%
same,inhibition,[2]; [20],-30.2%
same,inhibition,"[2]; single agent, at 5 µM",-43.4%
same,inhibition,"[3]; BGB IC20 combo, at 0.005 µM",-17.4%
same,inhibition,"[3]; BGB IC40 combo, at 0.005 µM",-58.7%
same,inhibition,"[3]; BGB IC40 combo, at 0.05 µM",-40.4%
same,inhibition,[3]; at 0.5 µM,-24.2% (inactive)
same,inhibition,"[3]; cisplatin combo, at 0.05 µM",-45.9%
same,inhibition,"[3]; cisplatin combo, at 0.5 µM",-25.8%
same,inhibition,"[3]; cisplatin combo, at 5 µM",-10.7%
same,inhibition,"[3]; measured here: 5 uM single agent, at 5 µM",3.71%
same,inhibition,[4]; at 0.5 µM,-40.6% (inactive)
same,inhibition,[4]; [18],-43.7%
same,inhibition,[4]; [21],-71.6%
same,inhibition,[4]; [22],-97.5%
same,inhibition,[5]; at 0.5 µM,-29.6% (inactive)
same,inhibition,"[5]; measured here: with BGB IC20, at 0.5 µM",-31.2%
same,inhibition,"[5]; measured here: with BGB IC20, at 5 µM",0.766%
same,inhibition,"[5]; measured here: with cisplatin IC20, at 0.5 µM",-42.4%
same,inhibition,"[5]; measured here: with cisplatin IC20, at 5 µM",5.56%
same,inhibition,"[5]; single agent, at 5 µM",-6.89%
same,inhibition,[6]; at 0.5 µM,-58.4% (inactive)
same,inhibition,"[6]; measured here: combination with BGB at IC20, at 0.5 µM",-43.5%
same,inhibition,"[6]; measured here: combination with cisplatin at IC20, at 0.5 µM",-12.2%
same,inhibition,[7]; at 0.5 µM,-20.7% (inactive)
same,inhibition,"[7]; measured here: combo with BGB at IC20, at 0.5 µM",-26.7%
same,inhibition,"[7]; measured here: combo with cisplatin at IC20, at 0.5 µM",-18.9%
same,inhibition,[8]; at 0.5 µM,-15.1% (inactive)
same,inhibition,"[8]; measured here: inhibition with BGB combination, at 0.05 µM",-6.88%
same,inhibition,"[8]; measured here: inhibition with cisplatin combination, at 0.05 µM",-8.03%
same,inhibition,[9]; at 0.5 µM,-16.7% (inactive)
same,inhibition,[9]; [21],-19.3%
same,inhibition,[9]; [22],-26.8%
same,inhibition,[10]; at 0.5 µM,-14.5% (inactive)
same,inhibition,"[10]; measured here: BGB combination, at 0.5 µM",-12.5%
same,inhibition,"[10]; measured here: BGB combination, at 5 µM",-5.62%
same,inhibition,"[10]; measured here: cisplatin combination, at 0.5 µM",-16%
same,inhibition,"[10]; measured here: cisplatin combination, at 5 µM",-15.6%
same,inhibition,"[11]; BGB combination, concentration series, at 5 µM",-1.33%
same,inhibition,[11]; at 0.5 µM,-15.6% (inactive)
same,inhibition,"[11]; cisplatin combination, concentration series, at 5 µM",-23%
same,inhibition,[12]; at 0.5 µM,-6.45% (inactive)
same,inhibition,"[12]; measured here: combo with BGB IC20, at 0.5 µM",-2.47%
same,inhibition,"[12]; measured here: combo with cisplatin IC20, at 0.5 µM",-6.44%
same,inhibition,[13]; at 0.5 µM,-3.8% (inactive)
same,inhibition,"[13]; cisplatin combination, at 0.5 µM",2.29%
same,inhibition,"[13]; cisplatin combination, at 5 µM",-12.8%
same,inhibition,"[13]; measured here: BGB IC40 combination 0.05 uM, at 0.05 µM",-21.5%
same,inhibition,"[13]; single agent, at 5 µM",-15.7%
same,inhibition,[14]; at 0.5 µM,-17.3% (inactive)
same,inhibition,"[14]; cisplatin combo, at 5 µM",5.67%
same,inhibition,"[14]; measured here: BGB IC40 combination, at 0.05 µM",-4.66%
same,inhibition,[14]; [21],-18.6%
same,inhibition,"[14]; single agent, at 5 µM",-40.3%
same,inhibition,[15]; at 0.5 µM,-42.1% (inactive)
same,inhibition,[15]; [19],-36.5%
same,inhibition,[15]; [20],-44.9%
same,inhibition,"[15]; single agent, at 0.05 µM",-55%
same,inhibition,"[15]; single agent, at 5 µM",-25.3%
CCN1CCCC(N2CCN3CCCC3C2)C1 (configuration not stated),z-score,[16],-0.225 (inactive)
COc1ccc2[nH]cc(CCN(C)C)c2c1,period change,[17],0.045 h (inactive)
C[C@]12CC[C@H](OS(=O)(=O)O)CC1=CC[C@@H]1[C@@H]2CC[C@]2(C)C(=O)CC[C@@H]12,period change,[17],-0.035 h (inactive)
CCCOC1CCCN(C2CCN(C)CC2)C1 (configuration not stated),z-score,[16],-0.46 (inactive)
N[C@@H](Cn1cc(I)c(=O)[nH]c1=O)C(=O)O,period change,[17],-0.19 h (inactive)
CN1CCC23CCCC[C@H]2C1Cc1ccc(O)cc13 (some centres not stated),period change,[17],-0.06 h (inactive)
CC1=C[C@@H]2c3cccc4[nH]cc(c34)C[C@H]2N(C)C1,period change,[17],0.28 h (inactive)
CCN1C[C@]2(C)CC[C@H](O)[C@@]34C5C[C@@H]6[C@@H](OC)C[C@@](O)(C5[C@H]6O)[C@@H](CC23)C14 (some centres not stated),period change,[17],0.055 h (inactive)
CC1(C)C(C(=O)N2CCC(n3cc(C4CC4)nn3)CC2)C1(C)C,z-score,[16],-0.525 (inactive)
